Assay [1] can be described thus: TAMU_PeakParms_SingleDonor1434_Chronotropy: Texas A&M University (TAMU) 1.5-hr Human Induced Pluripotent Stem Cell (iPSC)-derived Cardiomyocytes Calcium (Ca+2) Flux Assay for Cardiotoxicity: Chronotropy (changes in peak frequency) (AID 2284217). The note with it: actives raise or lower the signal. The procedure, abridged: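 Beat rate, as mean Ca2+-flux peak frequency, was read from donor 1434 iPSC cardiomyocytes 90 min after exposure to 0.2–100 uM test chemical (0.5% DMSO). Wells that stopped beating were excluded; EC05 from bidirectional DMSO-referenced fitting.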

Assay [2] in a line: TAMU_HCS_1.5hr_SingleDonor1434_Cytotoxicity: Cytotoxicity Assessment using High-content Screening (HCS) Fluorescent Imaging for the Texas A&M University (TAMU) 1.5-hr Human Induced Pluripotent Stem Cell (iPSC)-derived Cardiotoxicity Assay (AID 2284234; active means hit-call score of the fitted dose curve at least 0.9, where 1 is the maximum). The procedure, abridged: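 Human iPSC-derived cardiomyocytes dosed at 0.2, 1, 10, 100 uM final (0.5% DMSO) for 90 min at 37 C. Hoechst 33342-stained nuclei counted by 10x high-content imaging; POD is EC10, a 10% drop in total cell count versus DMSO.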

A short description of assay [3]: TAMU_PeakParms_SingleDonor1434_QT: Texas A&M University (TAMU) 1.5-hr Human Induced Pluripotent Stem Cell (iPSC)-derived Cardiomyocytes Calcium (Ca+2) Flux Assay for Cardiotoxicity: QT (decay-rise ratio) (AID 2284235; active means hit-call score of the fitted dose curve at least 0.9, where 1 is the maximum). The procedure, abridged: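 iPSC-derived cardiomyocytes (single donor 1434) dosed at 0.2, 1, 10, 100 uM final in 0.5% DMSO, 90 min at 37C. Ca2+ flux fluorescence decay/rise ratio; EC05 (5% increase versus DMSO) as POD, excluding beat-arrest and severe-notch data.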

Assay [4] can be described thus: CCTE_Shafer_MEA_dev_correlation_coefficient_mean: CCTE's Neural Network Formation Assay for Mean Correlation Coefficient, Shafer Lab (AID 2284093).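 On AC50: well mean pairwise spike train correlation integrated as AUC over recording days 5 to 12; potency fitted for loss of correlation relative to DMSO vehicle wells.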 The procedure, abridged: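 Primary rat cortical neurons on PEI-coated 48-well MEA plates (16 electrodes/well) were exposed from plating day 0 through DIV12, with compound renewed at DIV5 and 9. Pairwise spike correlations were averaged per well; trapezoidal AUC across DIV5, 7, 9, 12.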

Assay [5] in a line: IUF_NPC1b_proliferation_BrdU_72hr: Leibniz Research Institute for Environmental Medicine (IUF) 72-hour Neural Progenitor Cell Bromodeoxyuridine (BrdU) Proliferation Assay (NPC1b) (AID 2284207). The procedure, abridged:
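hNPC spheres (primary, GW 16-19 fetal cortex), single sphere/well, EGF+FGF medium; 72 h compound, no renewal; BrdU pulse last 16 h; luminescent ELISA; activity vs DMSO baseline; growth-factor withdrawal as positive control.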

The nature of assay [6]: IUF_NPC1a_proliferation_area_72hr: Leibniz Research Institute for Environmental Medicine (IUF) 72-hour Neural Progenitor Cell Proliferation Area Assay (NPC1a) (AID 2284208). The procedure, abridged: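 Measured in 3D suspension: each well held one primary hNPC sphere grown with EGF and FGF at pH 7.2-7.6. Compound stayed on for 72 h, then area was imaged; spheres lacking growth factors defined reduced proliferation.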

The nature of assay [7]: IUF_NPC1_viability_72hr: Viability Assessment at 72 hours in the Leibniz Research Institute for Environmental Medicine (IUF) Neural Progenitor Cell Proliferation Assay (NPC1) (AID 2284209). The procedure, abridged:
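Human fetal-cortex neural progenitor spheres (0.25–0.35 mm, one per well) grown in EGF/FGF proliferation medium at 37C, pH 7.2-7.6, exposed 72 h without renewal; viability read as alamar blue resazurin-to-resorufin fluorescence relative to DMSO.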

Assay [8] in a line: CCTE_Mundy_HCI_Cortical_Synap_Neur_Matur_NeuriteSpotCountPerNeuriteLength: CCTE's Synaptogenesis and Neurite Maturation Assay in rat cortical cells for Neurite Spot Count per Neurite Length, Mundy Lab (AID 2284210). The procedure, abridged:
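Rat primary cortical cultures, glia arrested with AraC at DIV 5, were dosed with media change at DIV 7 and fixed at DIV 12. Synaptophysin puncta per MAP2-labelled neurite length were quantified by high-content imaging versus DMSO.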

Assay [9] is described as follows: CCTE_Mundy_HCI_Cortical_Synap_Neur_Matur_BPCount: CCTE's Synaptogenesis and Neurite Maturation Assay in rat cortical cells for Branch Point Count, Mundy Lab (AID 2284211). The procedure, abridged:
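Branch point number is quantified by automated imaging of fluorescently labelled neurites and synapses in rat primary cortical neurons exposed from DIV 7 to DIV 12. Activity is analysed relative to DMSO negative control.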

A short description of assay [10]: CCTE_Mundy_HCI_Cortical_NOG_NeuriteCount: CCTE's Neurite Outgrowth Assay in rat cortical cells for Neurite Count, Mundy Lab (AID 2284212).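 Further: cells fixed about two days after chemical exposure began.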 The procedure, abridged:
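Neurite number per cell from high-content imaging of betaIII-tubulin immunostaining, with Hoechst nuclear counterstain.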

The nature of assay [11]: CCTE_Mundy_HCI_Cortical_NOG_NeuriteLength: CCTE's Neurite Outgrowth Assay in rat cortical cells for Neurite Length, Mundy Lab (AID 2284213). The procedure, abridged:
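Neurite length was read by high-content imaging of βIII-tubulin-labelled neurites in rat primary cortical cultures. Activity was fitted relative to DMSO.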

Assay [12] is described as follows: CCTE_Mundy_HCI_Cortical_Synap_Neur_Matur_NeuriteLength: CCTE's Synaptogenesis and Neurite Maturation Assay in rat cortical cells for Neurite Length, Mundy Lab (AID 2284214). The procedure, abridged: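 Rat primary cortical cells were plated, treated with AraC at DIV 5 to arrest glial growth, then chemical-dosed with media change at DIV 7 through DIV 12. Fixed cells stained for MAP2, synaptophysin and Hoechst; neurite length quantified by high-content imaging.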

A short description of assay [13]: CCTE_Mundy_HCI_Cortical_Synap_Neur_Matur_NeuriteSpotCountPerNeuron: CCTE's Synaptogenesis and Neurite Maturation Assay in rat cortical cells for Neurite Spot Count per Neuron Count, Mundy Lab (AID 2284215). The procedure, abridged:
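Developing rat cortical neurons, with glia suppressed by AraC, are exposed to chemicals from DIV 7 to DIV 12. Automated fluorescence imaging of MAP2-labelled neurites and synaptophysin puncta yields a count per neuron, normalised against DMSO wells.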

Assay [14] in a line: CCTE_Mundy_HCI_Cortical_Synap_Neur_Matur_SynapseCount: CCTE's Synaptogenesis and Neurite Maturation Assay in rat cortical cells for Synapse Count, Mundy Lab (AID 2284218). The procedure, abridged:
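Rat primary cortical cells in 96-well plates received AraC at DIV 5 and were dosed with chemicals at DIV 7 with media change, through DIV 12 (288.33 h). Synapses per neuron counted by high-content imaging of MAP2/synaptophysin/Hoechst staining, versus DMSO baseline.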

The nature of assay [15]: CCTE_Mundy_HCI_Cortical_Synap_Neur_Matur_NeuriteCount: CCTE's Synaptogenesis and Neurite Maturation Assay in rat cortical cells for Neurite Count, Mundy Lab (AID 2284222).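 Further: exposure from day 7 to day 12 in vitro with readout at day 12.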 The procedure, abridged: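 Rat cortical neurons, 96-well; AraC DIV 5; chemical + media change DIV 7; end DIV 12. Fix PFA/Hoechst, anti-MAP2 + anti-synaptophysin IF. HCI neurite count vs DMSO baseline.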

Assay [16] can be described thus: CCTE_Mundy_HCI_Cortical_Synap_Neur_Matur_CellBodySpotCount: CCTE's Synaptogenesis and Neurite Maturation Assay in rat cortical cells for Cell Body Spot Count, Mundy Lab (AID 2284223). The procedure, abridged: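 Chemicals were applied to AraC-treated rat primary cortical cells at DIV 7 and measured at DIV 12. Fixed cells were labelled for MAP2, synaptophysin and nuclei, and high-content imaging gave cell body synaptophysin spot counts per neuron relative to DMSO.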

Assay [17] is described as follows: CCTE_Mundy_HCI_hNP1_Pro_ResponderAvgInten: CCTE's Proliferation Assay in human neuroprogenitor cells, Mundy Lab (AID 2284224; active means hit-call score of the fitted dose curve at least 0.9, where 1 is the maximum;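 further: human neural progenitor cells hNP1 derived from WA09 embryonic stem cells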). The procedure, abridged: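 Human neuroprogenitors (hNP1, WA09 lineage) receive test chemical after 40 to 44 hours of attachment. A four-hour BrdU pulse begins twenty hours later, followed by fixation and high content imaging; signal is referenced to DMSO controls.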

A short description of assay [18]: CCTE_Mundy_HCI_hN2_NOG_NeuriteCount: CCTE's Neurite Outgrowth Assay in human hN2 cells for Neurite Count, Mundy Lab (AID 2284219; active means hit-call score of the fitted dose curve at least 0.9, where 1 is the maximum). The procedure, abridged: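 In this morphology assay, hNP1-derived neurons received test chemical 2 h post-plating and were fixed two days later in warm paraformaldehyde/sucrose containing Hoechst 33342. Neurites, labelled by rabbit anti-βIII-tubulin (1:800) and Alexa Fluor-488 (1:500), were counted automatically.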

The nature of assay [19]: CCTE_Mundy_HCI_hN2_NOG_NeuriteLength: CCTE's Neurite Outgrowth Assay in human hN2 cells for Neurite Length, Mundy Lab (AID 2284220; active means hit-call score of the fitted dose curve at least 0.9, where 1 is the maximum). The procedure, abridged: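 Using βIII-tubulin immunofluorescence and Hoechst nuclear counterstain, this component quantifies neurite length in hNP1-derived neurons.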
Assay [20] in a line: CCTE_Mundy_HCI_hN2_NOG_NeuronCount: CCTE's Neurite Outgrowth Assay in human hN2 cells for Neuron Count, Mundy Lab (AID 2284221; active means hit-call score of the fitted dose curve at least 0.9, where 1 is the maximum). The procedure, abridged:
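Read-out is the number of betaIII-tubulin-positive neurons imaged by automated high-content analysis, with DMSO as negative control.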

Inconclusive results are not listed. A structure can be active in one record and inactive in another. The source made the active and inactive calls. How the source made its calls, unless noted: active means hit-call score of the fitted dose curve at least 0.9, where 1 is the maximum; inactive means score below 0.9.

One may read the AC50 as the concentration giving half of the maximal activity seen. Consider `COC(=O)c1ccc(O)cc1`, for which the AC50 in assay [1] was 50 µM (active). Also, the call in assay [2] and in [3] was inactive.
As to `C[Si]1(C)O[Si](C)(C)O[Si](C)(C)O[Si](C)(C)O1`, the outcome in [4], in assay [5], in assay [6], in assay [7], in assay [8] and in assay [9] was inactive. Moreover, the compound was classed as inactive in assay [10], in assay [11], in assay [12], in [13], in assay [14] and in assay [15]. Moreover, the result in assay [16] and in [17] was inactive.
With `OC[C@@H](O)[C@@H](O)[C@H](O)[C@H](O)CO`, the call in [4], in [5], in [6], in assay [7], in assay [8] and in [9] was inactive. Further, the compound was called inactive in assay [10], in [11], in assay [12], in assay [13], in assay [15] and in assay [16]. Moreover, the AC50 in assay [14] was 0.0648 µM (active).
For `C=CCc1ccc(O)c(OC)c1`, in [4], the compound was called inactive.
Still for that read-out and setting: as for `Cc1cc(=O)[nH]c(=S)[nH]1`, the entry is “inactive”; as for `CC(C)c1ccc(C(=O)N=C(N)N)cc1S(C)(=O)=O`, “inactive”.
With `CCOc1ccc2c(c1)C(C)=CC(C)(C)N2`, the result in assay [1] and in assay [3] was inactive. For the same compound, the AC50 in assay [2] was 50 µM (active).
`O=c1[nH]cc(F)c(=O)[nH]1`: the AC50 in assay [4] was 0.696 µM (active); in [20], 2.34 µM (active); in assay [17], 4.62 µM (active). For the same compound, the compound was classed as inactive in assay [8], in [11], in assay [12], in assay [13], in assay [1] and in assay [14]. The compound was classed as inactive in assay [18], in [19], in [16], in [2] and in assay [3].
Regarding `O=C(O)CCCCC(=O)O`, the outcome in [1], in assay [2] and in assay [3] was inactive.
As for `FC(F)(F)C(F)(F)C(F)(F)C(F)(F)C(F)(F)C(F)(F)CCI`, in assay [4], the result was inactive.
Regarding `CC(=O)Oc1ccccc1C(=O)O`, the result in assay [4], in assay [6], in [7], in assay [8], in assay [9] and in assay [10] was inactive. For the same compound, the outcome in assay [11], in assay [12], in [13], in [1], in assay [14] and in assay [15] was inactive. For the same compound, the compound was classed as inactive in assay [16], in [2] and in assay [3]. Besides, the AC50 in assay [5] was 0.725 µM (active).
As for `CCCc1cc(=O)[nH]c(=S)[nH]1`, the AC50 in [4] is 23.9 µM (active). In addition, the compound was called inactive in [4], in [8], in assay [11], in assay [12], in assay [13] and in assay [1]. Moreover, the result in assay [14], in assay [18], in assay [19], in assay [20], in [16] and in [2] was inactive.
